# Compounds with a hit are over-represented: about 11% of the library has one in this group of screens.
# ALDH1A1 inh: inhibitors of human aldehyde dehydrogenase 1A1; actives 7.3% (n = 220,000); Purified ALDH1A1, NADH fluorescence, propionaldehyde substrate; AID 1030; Potency, µM (doses to about 75.3 µM), inactives show top-dose activity, negative = inhibition, hits mostly inhibitors;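 further: potency means the concentration at half of the fitted maximal effect; plate controls were no enzyme wells and a reference inhibitor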
# PNC inhibitor: inhibitors of perinucleolar compartment assembly; actives 3.1% (n = 140,000); activity change (PNC), negative = inhibition, % at 10 µM; PC3M PTB-GFP, PNC prevalence imaging, 16 h; active compounds read low;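 active means readout at or below -70, meaning at least 70% loss of cells showing the perinucleolar compartment, a nuclear body marking cancer cells; inconclusive means readout between -30 and a set limit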;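 further: plate controls were DMSO wells for no effect and camptothecin positive control wells for full effect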
#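 Read-out is percentage of cells bearing a perinucleolar compartment, from automated 20x imaging of fixed, Hoechst-stained PC3M PTB-GFP cells. Cells were seeded 4 h, then exposed 16 h to compound (23 nl of library stock) in duplicate plates.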
# HPGD block: HPGD (human) dehydrogenase inhibition | P15428 | purified HPGD, NADH fluorescence kinetic, PGE2 substrate | Potency, µM, for inactives: at the top dose activity change, negative = inhibition, actives largely listed as inhibitors | actives 4.3% (n = 150,000) | AID 894; further: potency means the concentration at half of the fitted maximal effect
# Target sequence (P15428 whole entry, looked up): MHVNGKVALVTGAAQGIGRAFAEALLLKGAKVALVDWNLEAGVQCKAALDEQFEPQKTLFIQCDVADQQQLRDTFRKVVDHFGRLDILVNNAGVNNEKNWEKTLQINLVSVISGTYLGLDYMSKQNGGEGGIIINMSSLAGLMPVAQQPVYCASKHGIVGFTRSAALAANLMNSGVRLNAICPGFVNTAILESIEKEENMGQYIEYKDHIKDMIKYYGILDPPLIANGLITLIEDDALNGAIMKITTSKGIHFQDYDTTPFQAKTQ
#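 NADH formation kinetics: reaction with 30 uM PGE2 and 1 mM NAD+ (final), 20 nM enzyme, Tris-HCl pH 8 with Tween 20, after 15 min compound preincubation at room temperature. Fluorescence change, last versus first of five reads.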
# * marks the source's active call; other numbers are inactive results; ? = inconclusive; / = no result shown; [ ] = remark or other dose. Unless noted, the call rests on the fitted dose curve; in most records, active means well fitted inhibition curve with a large enough effect (not every such curve was filed as active); inconclusive means small, poorly fitted or top-dose-only effect, or another doubt; inactive means no such curve, though single readings can be large or run the other way. Unless noted, on the % scale 0 is the no-effect control and ±100 the full control effect.
SMILES,ALDH1A1 inh,PNC inhibitor,HPGD block
C=C[C@@]1(C)CC[C@H](O)[C@H]2C(=O)CCC[C@@H]21,10%,/,-5%
Clc1ccccc1Cn1nnc2c(Nc3ccccc3)ncnc21,25µM*,-13,-23%
COc1ccc(CCNC(=O)CSc2nnc(-c3ccccc3)o2)cc1OC,1%,8,-22%
c1nnc(NC2=NCCCCC2)s1,-1%,-19,-8%
COc1cc(C(=O)OCC(=O)NC2CCS(=O)(=O)C2)ccc1OCc1c(C)noc1C (stereo not drawn),0%,12,-15%
CCOP(=O)(c1ccc(N(C)C)cc1)C(O)c1ccccc1 (stereo not drawn),0%,-1,-8%
CSC(=[SH+])N=N/C(=C1/C=CC=CN1)c1ccccn1.[Cu][Br],0.63µM*,/,?
Cc1cc(C)c(NC(=O)c2cc(=O)c3ccccc3o2)c(C)c1,13%,4,1%
O=C(NCc1ccccc1)C(c1ccc(F)cc1)N(Cc1ccc2c(c1)OCO2)C(=O)Cn1nnc(-c2cccs2)n1 (stereo not drawn),25µM*,-5,-4%
CC(=O)N=c1sc(C(C)(C)C)c(C)n1C,3%,46,0%
O=C(O)CCSc1ncnc2nc[nH]c12,12%[13.5 µM],/,-3%
O=C(Cn1cnc2c(nnn2-c2ccccc2)c1=O)NCC1CCCO1 (stereo not drawn),1%,?,-15%
O=C(NCc1ccccc1)c1cccc(Br)n1,-13%,?,32µM*
O=C1OCCC1N1C(=O)c2ccccc2S1(=O)=O (stereo not drawn),0%,41,-1%
CCOC(=O)c1c(-c2cccc([N+](=O)[O-])c2)csc1NC(=O)CCCOc1ccccc1OC,28µM*,40,?
O=C1OC(c2ccc(O)c(-c3ccccc3)c2)(c2ccc(O)c(-c3ccccc3)c2)c2c(Cl)c(Cl)c(Cl)c(Cl)c21,19%[13.5 µM],/,-8%
CCOc1ccc(NCC(=O)c2ccc(C)cc2)cc1,3.2µM*,/,/
COc1cc(SC)ccc1C(=O)N(C)Cc1ccccc1,-3%,47,?
COCCCN1C(=O)c2ccc(C(=O)O)cc2C1=O,5%,-1,-3%
C/C(=C\c1ccccc1)C(=O)NCCCn1ccnc1,4%,/,/
COC(=O)c1c(-c2ccc3ccccc3c2)csc1NC(=O)Cc1ccc(OC)c(OC)c1,-1%,35,-11%
CC(=O)N(c1cccc(C)c1)C1SC(=O)N(c2ccccc2)C1=O (stereo not drawn),8.9µM*,36,/
COc1ccc(S(=O)(=O)Nc2ccccc2C(=O)NC(C)C)cc1OC,-9%,-124*,-24%
C#CC1CN(Cc2ccccc2)CC(C#C)N1C (stereo not drawn),15%,60,-6%
CC(C)C[C@@H](CC(=O)N[C@@H](CCC(=O)O)CC(=O)O)NC(=O)[C@@H]1CCCC[C@H]1NC(=O)C[C@@H](NC(=O)C[C@H](Cc1ccccc1)NC(=O)[C@@H]1CNCC[C@H]1N)C(C)C,1%,/,-7%
SMILES,ALDH1A1 inh,PNC inhibitor,HPGD block
O=C1OC(c2ccccc2)=C/C1=C/N1CCCCC1,10µM*,19,?
COc1ccc(N2C(=O)CC(Sc3nc4ccccc4s3)C2=O)cc1OC (stereo not drawn),3.5µM*,/,/
O=c1c2c(nc3nc(COc4ccccc4)[nH]n13)CCC2,3%,-110*,-3%
O=[N+]([O-])c1ccc2c(c1)c(S(=O)(=O)O)cc1nonc12,16%[13.5 µM],/,-15%
Cn1nnnc1SCC(=O)c1ccco1,40µM*,2,-9%
CCOc1cc(C(=O)NCc2ccc(-c3nc4ccccc4o3)cc2)cc(OCC)c1OCC,-8%,?,/
Cc1ccc(-n2c(C(C)n3nc(C)c([N+](=O)[O-])c3C)n[nH]c2=S)cc1 (stereo not drawn),-7%,2,-14%
COc1ccc(NC(=S)Nn2cnnc2)cc1OC,4µM*,/,/
O=C1C(c2cc(=O)c3ccccc3[nH]2)=C(O)c2ccccc21,-7%,26,14µM*
C/C(=N/NC(=O)c1sc(=S)n(C)c1C)c1ccccc1,-7%,14,/
N#C/C(C(=O)N1CCCC1)=C1/N=C(N)c2ccccc21,?,?,-20%
CCN(c1ccccc1)S(=O)(=O)c1cc(C(=O)Oc2ccc3c(C)cc(=O)oc3c2)ccc1C,?,91,?
O=C(CN1C(=O)NC2(CCCc3ccccc32)C1=O)N1CCN(C(=O)c2ccco2)CC1 (stereo not drawn),-7%,-28,-2%
CC1CN(CC(O)COC(c2ccccc2)c2ccccc2)CC(C)O1 (stereo not drawn),25µM*,?,-6%
O=c1c(O)c(-c2ccc(O)cc2)oc2ccc(O)cc12,-13%,/,-19%
COc1ccc2c(c1)-c1nc(/N=C/c3c(O)ccc4ccccc34)sc1CC2,18µM*,-8,?
COCC(C)n1c(SCC(=O)c2cc(C)n(C)c2C)nc2ccccc2c1=O (stereo not drawn),0%,/,/
CCOc1ccc(NC(=O)COC(=O)c2c(OC)cccc2OC)cc1,28µM*,?,-26%
Cc1nc2nc(-c3ccc(Cl)cc3)[nH]n2c(=O)c1C,3%,?,-13%
COc1ccc(CCNS(=O)(=O)c2ccc(S(=O)(=O)N3CCCC3)cc2)cc1OC,?,-12,4%
Cn1c(=O)[nH]c(=O)c2c1nc(SCCO)n2CC(O)COc1ccccc1 (stereo not drawn),3%,/,/
CC(C)(C)OC(=O)N1CCC[C@H]1C(O)(c1ccccc1)c1ccccc1,9%,/,0%
O=C(Cc1ccccc1)NC(NC(=S)Nc1cc(Cl)ccc1Cl)C(Cl)(Cl)Cl (stereo not drawn),?,-1,-16%
COc1ccc(C(=O)N/N=C/c2ccc(OC)c(OS(=O)(=O)c3ccccc3)c2)cc1,10µM*,-11,-13%
COc1ccc(Nc2nc(N)nc(CSc3n[nH]c(-c4ccccc4)n3)n2)cc1,2%,35,22µM*
SMILES,ALDH1A1 inh,PNC inhibitor,HPGD block
COc1ccc(N(C(=O)CS(=O)CC(=O)Nc2ccc(F)cc2)C(C(=O)NC2CCCCC2)c2cccs2)cc1 (stereo not drawn),6%,19,-12%
CCn1c(-c2cc(C3CC3)nc3ccccc23)n[nH]c1=S,?,-6,13µM*
Oc1cccc2ccc(SSc3ccc4cccc(O)c4n3)nc12,4µM*,/,0.56µM*
O=C(NC(=S)Nc1ccccc1N1CCCC1)c1ccccc1[N+](=O)[O-],?,-20,0%
S=c1[nH]nc(-c2cc(-c3ccccc3)n[nH]2)n1/N=C/c1ccc(Br)s1,16%,/,/
O=C(O)C1=C[C@@H](c2ccccc2)C[C@@H](OCc2ccc(CO)cc2)O1,-14%,/,/
O=C(Nc1cccc(Oc2ccc3c(c2)C(=O)NC3=O)c1)c1cccs1,2%,15,14µM*
COc1ccc2nc(COC(=O)c3cccc([N+](=O)[O-])c3)c(C(C)=O)[n+]([O-])c2c1,-6%,/,/
O=C(O)c1ccccc1-c1ccc(/C=c2\sc3nc4cc(Br)cnc4n3c2=O)o1,22µM*,?,32µM*
COc1ccc(CN2CCCC(C(=O)c3cccc(C(F)(F)F)c3)C2)cc1O (stereo not drawn),16%,/,/
Cn1c(SCC(=O)Nc2cc(=O)n(C)c(=O)n2C)nnc1C12CC3CC(CC(C3)C1)C2,3%,?,-11%
CC1=NN(c2ccc(C(=O)OC(C)C)cc2)C(=O)/C1=C\C=C\c1ccco1,?,366,-23%
O=C(CSc1n[nH]c(-c2cccnc2)n1)OC1CCCCC1,4%,/,/
COc1ccc(/C=C(/C#N)c2cccnc2)cc1OC,0%,121,-29%
CCCCC1NC(=S)N(C2CCCCC2)C1=O (stereo not drawn),?,35,-17%
CC(SC#N)C(=O)C12CC3CC(CC(C3)C1)C2 (stereo not drawn),8.9µM*,/,/
COc1ccc(-c2n[nH]c(C)c2-c2cnn(-c3ccccc3)c2)c(O)c1,7.9µM*,-1,-9%
CCc1c(C)sc(NC(=O)c2cc(CC(C)C)on2)c1C#N,?,4,-18%
CC(C)CC(=O)NC(=S)Nc1ccccc1C(F)(F)F,18µM*,8,?
O=[N+]([O-])c1ccc(SCCc2ccncc2)cc1,7.9µM*,/,/
Cc1cc(NC(=O)COC(=O)[C@H](Cc2c[nH]c3ccccc23)NC(=O)c2ccc(F)cc2)no1,-14%,?,-3%
COc1ccc(C2CC(=O)C(C=NCCN3CCOCC3)=C(O)C2)cc1 (stereo not drawn),1%,?,-5%

# Screens: PubChem, National Center for Advancing Translational Sciences (NCATS)
